# Screening results from PubChem.
# RXFP1 antag: antagonists of human relaxin receptor RXFP1 | Q9HBX9 | HEK293-RXFP1, relaxin-stimulated cAMP HTRF, 30 min; stronger effect = lower value | activity change, negative = inhibition, % at 57.5 µM | 350,000 tested, 0.59% active | AID 1259400;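 active = activity change of -60% or lower, but not beyond a set lower limit; inconclusive = change between -60% and -40%, or beyond the set limit; inactive = change above -40%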; note: % is set by controls: 0 for no effect and ±100 for the full control effect
# PTHR1 ag: activates the human parathyroid hormone receptor PTHR1; Q03431; HEK293 GP2 PTHR1 cells, GloSensor cAMP luminescence, 1 h; Potency, µM (top dose mostly 115 µM), without a hit: top-dose activation, usual class: activators; 410,000 tested, 0.075% active; AID 743266; note: potency is the fitted concentration of half-maximal effect; nearly all actives have a fitted effect of over 55% in size
#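 HEK-293-derived GP2 cells expressing PTHR1 and a GloSensor cAMP reporter, 3,000/well, plated overnight, given luciferin plus IBMX (each 0.5 mM as added) for 1 h at 37 °C, then compound for 1 h at 37 °C. Luminescence was read after 15 min at room temperature.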
# HEK293 tox: cytotoxicity counter-screen for GLP-1 receptor inverse agonists; HEK293 cAMP-luciferase reporter cells, luminescence, 24 h; Potency, µM (series often up to 38.3 µM), for inactives: at the highest dose activity change, negative = inhibition, usual class: inhibitors; 410,000 tested, 0.13% active;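 note: loss of luciferase light is scored as toxicity; potency is the fitted concentration of half-maximal effect; % is set by controls: 0 for no effect and ±100 for the full control effect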
#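 Here, cytotoxicity is scored as loss of luminescence. The MLSMR collection was tested on cells seeded in medium containing 10% Nu serum, with a 24 hr compound exposure preceded by 12 hours of culture.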
# RXFP1 ag: RXFP1 (human) receptor agonism. 370,000 tested, 0.3% active. HEK293T-RXFP1 cAMP TR-FRET, 30 min; response scale: percent of porcine relaxin response, buffer zero. AID 2676. Potency, µM (titrated, usually from 57.5 µM), inactives show top-dose activation, actives largely listed as activators; note: potency is the fitted concentration of half-maximal effect; % is set by controls: 0 for no effect and ±100 for the full control effect; nearly all actives have a fitted effect of over 60% in size
#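 HEK293T cells stably expressing RXFP1 were pretreated with the PDE4 inhibitor Ro 20174, exposed to compounds for 30 min at 37C, lysed, and cAMP was read by TR-FRET. Data normalized to buffer (basal) and 29 nM porcine relaxin (100%).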
# TSHR antag: blocks TSH signaling through the human TSH receptor | AID 504810 | 330,000 tested, 0.2% active | P16473 | activity change, negative = inhibition, % at 11.5 µM | TSHR-expressing cells, TSH-stimulated cAMP HTRF, 2 h; stronger effect = lower value;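 active = activity change below a set negative limit, meaning inhibition stronger than a set level, cut at about -70% in these data; inconclusive = activity change between two set negative limits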; note: % is set by controls: 0 for no effect and ±100 for the full control effect
#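 Competitive HTRF cAMP read-out (cryptate anti-cAMP antibody, cAMP-d2; 30 min, room temperature) in freshly harvested TSHR cells. Compounds added before TSH at EC80 (4nM final), followed by 2 hours' incubation at 37 deg C.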
# NPSR antagonist: antagonists of human neuropeptide S receptor cAMP signaling; 220,000 tested, 1% active; Q6W5P4; CHO-NPSR cells, cAMP TR-FRET, antagonist mode; Potency, µM (doses to about 38.3 µM), for inactives: at the highest dose activity change, negative = inhibition, actives largely listed as inhibitors; note: potency is the fitted concentration of half-maximal effect; % is set by controls: 0 for no effect and ±100 for the full control effect; nearly all actives have a fitted effect of over 50% in size
# Target sequence (Q6W5P4 whole entry, looked up): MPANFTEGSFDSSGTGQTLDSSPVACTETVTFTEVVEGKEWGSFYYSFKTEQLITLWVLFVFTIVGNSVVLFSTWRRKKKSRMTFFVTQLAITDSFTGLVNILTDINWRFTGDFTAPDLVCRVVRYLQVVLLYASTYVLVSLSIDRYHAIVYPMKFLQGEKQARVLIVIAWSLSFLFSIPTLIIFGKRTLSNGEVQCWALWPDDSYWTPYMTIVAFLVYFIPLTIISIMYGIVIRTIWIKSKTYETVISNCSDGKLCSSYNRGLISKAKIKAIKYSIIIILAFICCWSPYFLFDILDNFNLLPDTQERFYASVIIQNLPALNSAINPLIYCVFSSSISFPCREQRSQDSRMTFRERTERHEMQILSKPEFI
# * marks the source's active call; other numbers are inactive results; i = inactive; ? = inconclusive; / = no result shown; [ ] = dose if it differs, or a comment. The sample as a whole holds a higher share of hits than the screen did. Unless noted, calls come from the whole dose curve; as a rule, active = well fitted curve in the direction sought with a large enough effect; inconclusive = small, poorly fitted or top-dose-only effect, or another doubt; inactive = no such curve, though single readings can be large; an effect the other way counts as inactive or inconclusive.
SMILES,RXFP1 antag,PTHR1 ag,HEK293 tox,RXFP1 ag,TSHR antag,NPSR antagonist
CCOC(=O)N/N=C/c1ccccc1OCc1ccc(Cl)cc1,-10.7,i,-4.5%,1.8%,-0.5,-30.2%
CCc1cccc(C)c1NC(=O)Cn1nc(C)c2nn(-c3ccc(Cl)cc3)c(C)c2c1=O,-7.5,-57.9%,-4.9%,?,/,/
O=C1C(=O)c2ccccc2C(O)=C1c1ccccc1F,-7.5,-13.9%,-1.9%,-4.0%,-23.0,12.6µM*
Cc1ccc(-n2cc(-c3ccccc3)c3c(NC4CCCC4)ncnc32)cc1,-16.6,i,-7.5%,-0.4%,/,/
O=C(Nc1cc(Cl)ccc1O)c1cc2n(n1)C(C(F)(F)F)CC(c1ccc3c(c1)OCO3)N2 (stereo not drawn),-35.6,-5.9%,-16.9%,0.0%,-24.6,6.31µM*
CO/N=C(\C(=O)N[C@@H]1C(=O)N2C(C(=O)O)=C(CSc3nc(=O)c(O)nn3C)CS[C@H]12)c1csc(N)n1,-23.0,/,/,/,/,/
CCCN1CCC(N(CCc2ccccc2)Cc2ccccc2)CC1,-6.5,i,-5.4%,-1.0%,-8.3,/
O=C(N/N=C/c1ccc([N+](=O)[O-])o1)c1ccc(O)cc1,-8.7,i,?,0.5%,7.2,12.6µM*
Cc1[nH]c2ccccc2c1C(=O)COC(=O)c1nccnc1N,-66.3*,-13.8%,-13.6%,0.5%,-1.9,/
O=C(Oc1c(CN2CCOCC2)cc(Cl)c2cccnc12)c1ccccc1F,-21.6,i,?,-2.2%,-2.8,7.94µM*
Cc1cc(=S)c2cccc(C)c2[nH]1,19.6,10.8%,18.1%,22.4µM*,-0.7,33.8%
Cc1c(N2CCCC2)cc2c(c1N)C(C)(C)CC2(C)C,-70.7*,-36.3%,-21.2%,3.5%,-19.4,/
C=CCn1c(SCC(=O)NCc2ccco2)nc2sc3c(c2c1=O)CCCC3,2.8,-12.0%,8.3%,0.7%,10.7,-3.1%[46.1 µM]
Cc1ccc(-c2nc3c(Cl)cc(C(F)(F)F)cn3c2Cc2ccsc2)cc1,/,-6.7%,1.9%,/,/,/
O=C1/C(=C\c2ccccn2)SC(=S)N1Nc1ncc(C(F)(F)F)cc1Cl,-33.6,i,2.9%,3.1%,-4.8,?
CCOC(=O)c1nc2sc(C)c(C)c2c(=O)[nH]1,4.1,-19.2%[57.5 µM],7.8%,2.5%,16.8,-16.0%[46.1 µM]
O=C1C(=O)c2c(C(=O)c3ccccc3)coc2-c2ccccc21,-78.2*,-27.6%,?,-1.1%,-19.0,-19.5%[46.1 µM]
C[C@@H]1CN([C@H](C)CO)C(=O)CCCn2nncc2CO[C@H]1CN(C)Cc1ccc(Oc2ccccc2)cc1,-10.3,-20.7%,1.0%,/,/,/
O=C1OC2(c3ccccc31)c1cc(I)c(O)c(I)c1Oc1c2cc(I)c(O)c1I,/,/,/,-35.0%,-113.8*,/
CCOc1cccc(C2/C(=C(/O)c3ccc4c(c3)CC(C)O4)C(=O)C(=O)N2CCN2CCOCC2)c1 (stereo not drawn),14.2,i,-9.8%,?,-2.0,/
Cc1ccc(C(=O)COC(=O)COc2ccccc2[N+](=O)[O-])s1,-0.2,-23.2%,-4.5%,2.4%,-1.1,/
CCCCN1C(=O)/C(=C/C=C2\N(C)c3ccccc3C2(C)C)SC1=S,/,/,/,-1.2%,15.2,-9.0%[46.1 µM]
O=[N+]([O-])c1ccc(N/N=C/c2c[nH]c3ccccc23)c(S(=O)(=O)Nc2ccc(Cl)cc2)c1,23.5,-9.6%[57.5 µM],35.2%,4.0%,-5.3,15.8µM*
CCOc1ccnc2c1c(=O)n(Cc1cc(OC)cc(OC)c1)c(=O)n2C,2.2,-20.7%,0.0%,-1.8%,-139.8*,/
COc1ccc(NC(=O)CN(C)C(=O)c2cc(S(=O)(=O)N3CCCCCC3)ccc2OC)cc1,-72.1*,-0.1%,7.8%,0.3%,0.9,/
C/C(=N\O)c1ccc(OCC(=O)N2CCCCC2)cc1,-15.5,/,/,/,/,/
